High-throughput results from PubChem BioAssay.
This is a sample that favours compounds with a hit; in the whole collection about 2.3% have one here.
CHRM1 antagonist – human M1 muscarinic receptor antagonists, primary screen, CHO-K1 cells, Fluo-8 calcium fluorescence, 1536-well; Muscarinic acetylcholine receptor M1 (Homo sapiens), P11229; CHO-K1 hM1, ACh EC80 antagonist; inhibition, % at 3 µM; actives 1.3% (n = 360,000); AID 588852, 2011;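 active = percent inhibition above its own plate's cutoff, namely the mean of that plate's compound wells plus 3 SD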;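 note: peak over basal fluorescence ratio during 140 s after agonist addition; 0% = ACh EC80 plus DMSO and 100% = DMSO alone without agonist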
Target sequence (P11229 whole entry, looked up): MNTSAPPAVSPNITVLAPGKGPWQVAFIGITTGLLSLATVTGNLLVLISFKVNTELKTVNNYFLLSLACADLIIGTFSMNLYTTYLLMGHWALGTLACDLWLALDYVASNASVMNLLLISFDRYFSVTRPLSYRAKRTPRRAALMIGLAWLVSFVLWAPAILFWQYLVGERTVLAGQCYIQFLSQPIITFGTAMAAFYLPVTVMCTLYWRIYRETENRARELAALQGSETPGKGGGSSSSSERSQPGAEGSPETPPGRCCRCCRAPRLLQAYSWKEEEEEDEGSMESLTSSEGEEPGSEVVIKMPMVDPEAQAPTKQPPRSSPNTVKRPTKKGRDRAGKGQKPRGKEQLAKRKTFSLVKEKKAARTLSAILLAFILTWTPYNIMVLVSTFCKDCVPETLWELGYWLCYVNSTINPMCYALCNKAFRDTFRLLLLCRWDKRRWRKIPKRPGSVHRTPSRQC
CHO-K1 Ca PAM – nonselective calcium activators in parental CHO-K1 cells, primary screen, counter-screen for M1 PAM project, cell-based, Fluo-8 calcium fluorescence, full deck, 1536-well. actives 0.02% (n = 360,000). AID 602247, 2012. ATP EC20; 0% at ATP EC20, 100% at ATP max. activation, % at 3 µM;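 active = activation above the run cutoff, the mean activation of all test compounds plus 3 SD, cut at about 40% in these data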;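 note: peak over basal fluorescence ratio in a 140 s read after ATP addition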
M1 PAM – human M1 muscarinic receptor positive allosteric modulators, primary screen, CHO-K1 cells, Fluo-8 calcium fluorescence, 1536-well | actives 0.088% (n = 360,000) | Muscarinic acetylcholine receptor M1 (Homo sapiens), P11229 | activation, % at 3 µM | CHO-K1 hM1, ACh EC20; 0% = ACh EC20, 100% = maximal ACh; in the data active = activation above about 19%, passing the limit was not always enough
CHO-K1 Ca ag – counter-screen for M1 agonists: effect in parental CHO-K1 cells; activation, % at 3 µM; actives 0.48% (n = 360,000); Fluo-8 calcium fluorescence; scaled to maximal ATP response, vehicle zero; in the data active = activation above about 15%;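 note: untransfected CHO-K1 host cells lacking M1 receptor as counterscreen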
CHO-K1 Ca antag – nonselective inhibitor or artifact in parental CHO-K1 cells; AID 602250; inhibition, % at 3 µM; ATP-induced calcium, Fluo-8 fluorescence; actives 0.6% (n = 360,000);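 active = inhibition above a per-plate cutoff, the plate's mean sample inhibition plus 3 SD, cut at about 24% in these data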;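 note: 0% = DMSO plus EC80 ATP and 100% = DMSO alone without ATP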
M1 ag – human M1 muscarinic receptor agonists, primary screen, Fluo-8 calcium fluorescence, CHO-K1 cells, HTS; Muscarinic acetylcholine receptor M1 (Homo sapiens), P11229; CHO-K1 hM1, agonist mode; 0% DMSO, 100% acetylcholine EC100; activation, % at 3 µM; actives 0.33% (n = 360,000); AID 588814, 2011;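 active = activation above the run's mean compound activation plus 3 SD, cut at about 16% in these data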;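 note: peak over basal fluorescence ratio within a 140 s kinetic read after compound addition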
Numbers without * were called inactive; nt = no result shown.

SMILES | CHRM1 antagonist | CHO-K1 Ca PAM | M1 PAM | CHO-K1 Ca ag | CHO-K1 Ca antag | M1 ag
COc1ccc(CN2CCCC(C(=O)c3cccc(Cl)c3)C2)cc1 (stereo unspecified) | 42.2* | 12.8 | -26.9 | 1.8 | -10.5 | -5.3
Oc1cc(Cl)c(Cl)c(Cl)c1 | 23.1* | -12.6 | -20.3 | 14.8 | 0.3 | 1.4
FC(F)(F)c1ccc2c(c1)N(CCCN1CCN(CCCl)CC1)c1ccccc1S2 | 42.5* | 9.8 | -18.0 | 0.5 | 4.5 | -4.7
CC(CN1CCOCC1)C(C#N)(c1ccccc1)c1ccccc1 (stereo unspecified) | 6.0 | 19.9 | -22.1 | 0.9 | -27.8 | -7.0
COc1ccc(-c2ccc3n2Cc2cnnn2-c2ccccc2-3)cc1 | -3.5 | 18.1 | 2.4 | 0.8 | -12.7 | -4.6
O=C(c1cn(Cc2ccccc2F)c2ncccc12)C(F)(F)F | 1.5 | -3.2 | -0.2 | -0.7 | -3.9 | -7.0
CCOC(=O)c1cc2cc(OC)ccc2n1C1CCN(Cc2ccccc2)CC1 | nt | 21.7 | nt | -0.3 | -27.0 | nt
CN(C(=O)Oc1cccc2ccccc12)C1C=CCC1 (stereo unspecified) | -14.3 | 13.9 | 1.9 | -0.3 | -17.1 | -6.1
CC12CCC(O)CC1CCC1C2CCC2(C)C(C(=O)CO)CCC12 (stereo unspecified) | -11.8 | 1.4 | 2.2 | 5.2 | -5.5 | 6.3
Cc1cc(Br)c(NC(=O)CN2CC=C(c3ccccc3)CC2)c(Br)c1 | 2.7 | 26.9 | -25.6 | 3.0 | -10.1 | -14.8
C[N+](C)(C)Cc1ccccc1 | 55.6 | -2.5 | -29.3 | 0.7 | 2.2 | 75.6*
O=c1[nH]c(=S)n(-c2ccccc2Cl)c(O)c1C=NCCN1CCNCC1 | 26.4 | 4.7 | -13.2 | 2.5 | -9.1 | 38.6*
CN(C)P(=NC(=S)c1cccn1C)(N(C)C)N(C)C | 32.9* | 1.9 | -23.9 | -0.3 | -20.7 | -11.5
O=C(Nc1ccccc1Cl)OC1CN2CCC1CC2 (stereo unspecified) | 54.5* | 14.6 | -22.4 | 4.7 | -8.2 | -4.0
C=CCN1C(=O)NC(=O)/C(=C/c2ccc(N(C)C)c(Br)c2)C1=O | -15.0 | 23.3 | 10.9 | 0.4 | -4.6 | -2.9
CN(C)C1CCc2[nH]c3c(F)cc(F)cc3c2C1 (stereo unspecified) | 34.6* | 13.8 | -17.7 | 0.8 | 1.9 | -8.6
O=C1Nc2ccccc2C(c2ccccc2)=NC1O (stereo unspecified) | -14.5 | 3.5 | 17.8 | 0.1 | -16.7 | -2.2
N#CC1c2ccccc2-n2nncc2CN1Cc1cc(Cl)cc(Cl)c1 (stereo unspecified) | 7.7 | 0.4 | 1.0 | 2.4 | 14.8 | -0.2
O=C(COc1ccccc1Cl)N1CCCC(N2CCN(c3ccc(F)cc3)CC2)C1 (stereo unspecified) | 0.3 | 7.0 | -3.0 | 15.2* | 14.9 | -2.2
CC1CC2(C)C(CCC3C2CCC2(C)C(OP(=O)(N4CC4)N4CC4)CCC32)CC1=O (stereo unspecified) | 102.1* | 8.2 | 4.0 | 0.8 | -1.0 | -7.1
O=C1NC(=O)N(c2ccc3c(c2)OCO3)C(=O)/C1=C\c1ccc(N2CCCCC2)o1 | 4.7 | -8.9 | -9.0 | 3.1 | 24.6* | 0.1
O=C(c1ccc(-c2ccccc2)cc1)C1CCCN(Cc2ccn[nH]2)C1 (stereo unspecified) | 8.1 | 17.3 | -20.1 | 3.3 | -9.6 | -12.1
N=c1sccn1Cc1ccccc1F | 2.8 | -7.1 | -8.5 | 0.3 | -21.9 | 17.4*
COc1ccc(C(=O)C2CCCN(Cc3ccsc3)C2)cc1OC (stereo unspecified) | 20.8 | 17.0 | -24.6 | 0.5 | -3.2 | -9.8
O=P(Nc1ccccc1)(Nc1ccccc1)Oc1ccccc1 | 2.3 | 23.6 | -2.7 | 10.7 | -9.4 | -3.7
SMILES | CHRM1 antagonist | CHO-K1 Ca PAM | M1 PAM | CHO-K1 Ca ag | CHO-K1 Ca antag | M1 ag
CC1(C)CN=C(Nc2ccc(F)c(F)c2)S1 | -13.4 | 20.6 | 6.1 | 23.5* | -12.4 | 19.9*
Cc1ccc(/C=C2/C(=O)NC(=O)N(CC3CCCO3)C2=O)s1 (stereo unspecified) | -3.2 | 14.4 | 12.6 | 19.3* | 0.7 | -7.2
C/C(Cl)=C/CC1(CN2CCCC2=O)C(=O)NC(=O)NC1=O | -6.0 | 15.6 | 7.6 | 0.2 | -7.7 | -2.7
CCCCn1nnnc1C(c1cccs1)N1CCC2(CC1)C(=O)NCN2c1ccccc1 (stereo unspecified) | 1.1 | 1.9 | 0.2 | 1.4 | 9.5 | -2.0
CN(CCOc1ccc(C=C2C(=O)NC(=O)NC2=O)cc1)c1ccccn1 | 15.9 | 6.2 | -6.9 | 0.5 | -10.3 | -6.7
O=C1CCCN1CC#CCN1CCCC1 | 86.7* | 12.9 | -15.1 | 0.3 | 4.9 | 102.5*
COc1ccc(C(=O)C2CCCN(CC3CCCCC3)C2)cc1OC (stereo unspecified) | 77.6* | -0.3 | -33.2 | -0.2 | -0.1 | -11.2
c1ccc2c(c1)[nH]c1cnccc12 | -20.8 | -13.0 | -0.9 | 0.6 | 25.4* | -5.0
Cc1nn(-c2ccccc2)c(Cl)c1C1C(C#N)=C(N)Oc2c1c(=O)oc1ccccc21 (stereo unspecified) | 3.5 | -6.2 | -5.8 | 0.0 | 25.3* | -2.9
O=C(COC(=O)Cc1ccccc1)NCCNC(=O)COC(=O)Cc1ccccc1 | -7.9 | -4.3 | 3.6 | 0.1 | -3.3 | -1.8
O=C1NCN(c2ccccc2)C12CCN(C(c1cccc3ccccc13)c1nnnn1-c1ccc3c(c1)OCCO3)CC2 (stereo unspecified) | -3.3 | -7.2 | -3.6 | -0.2 | 11.8 | 1.6
O=c1[nH]c(=O)n(CCc2ccccc2)c(O)c1C=NCCCn1ccnc1 | -6.7 | -5.7 | 3.5 | 0.5 | 61.9* | -4.9
COc1ccccc1C1=NCc2nnc(C)n2-c2ccc(Cl)cc21 | 11.2 | -3.1 | -3.8 | 0.6 | 30.6* | -6.2
C[C@]12CCC3C(CC[C@H]4C[C@H](O)CC[C@]34C)C1CC(=O)[C@@H]2O (stereo partly specified) | -5.2 | -7.0 | -7.4 | 3.5 | -5.7 | 1.7
CC[N+](C)(CC)CCCOC(=O)C(O)(c1ccccc1)C1CCCCC1 (stereo unspecified) | 96.1* | 32.1 | -23.0 | 0.4 | -8.8 | -8.9
CCOc1cc2c(cc1OCC)-n1cccc1C(c1ccc(F)cc1)NC2 (stereo unspecified) | 2.9 | 5.7 | 1.4 | 5.2 | -9.0 | -7.2
CCOC(=O)CC(SP1(=S)OCC2(CC=CCC2)CO1)C(=O)OCC (stereo unspecified) | 23.8* | -6.4 | -20.5 | 10.0 | -1.0 | 0.5
